Pf Dd2 inh = P. falciparum Dd2 growth inhibition; SYBR Green, 72 h; hits give low values; activity change, % at 10 µM; hit rate 2.3% among 94,000; AID 1159554; in the data active = activity change below about -80%; inconclusive = no clear call, values can overlap the other calls
C diff HTS = inhibitors of Clostridium difficile growth; Clostridium difficile clinical isolate growth, OD600, 24 h; hits give low values; growth activity, negative = inhibition, % at 16 µg/mL (by protocol); hit rate 0.25% among 86,000;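 active = mean growth activity at or below -80% and every replicate also at or below -80%; inconclusive = mean at or below -80% but some replicate above -80%; inactive = mean growth activity above -80%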;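 note: 0% = DMSO wells and -100% = levofloxacin 16 µg/mL wells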
T cruzi growth-1 = T. cruzi proliferation inhibition; inhibition, % at 8.34 µM; hit rate 5.9% among 77,000; AID 624255; T. cruzi beta-gal in NIH3T3, GalScreen luminescence, 90 h;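 active = mean inhibition above about 93%, with at least 55% of replicates each passing it, limit read from the data, passing the limit was not always enough; inconclusive = only one of those two conditions holds; inactive = neither condition holds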
T cruzi growth-2 = blocks T. cruzi growth in NIH3T3 host cells; hit rate 72% among 5,600; inhibition, % at 8.35 µM; T. cruzi beta-gal in NIH3T3, GalScreen luminescence, 90 h; shares compounds with T cruzi growth-1;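 active = mean replicate inhibition above about 95% and at least 55% of replicates individually reaching it, limit read from the data; inconclusive = only one of the two criteria is met; inactive = neither criterion is met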
T cruzi growth-3 = blocks T. cruzi growth in NIH3T3 host cells; shares compounds with T cruzi growth-1; T. cruzi beta-gal in NIH3T3, GalScreen luminescence, 90 h; inhibition, % at 2.09 µM; hit rate 21% among 5,600;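 active = mean inhibition above about 95%, with at least 55% of replicates also reaching it, limit read from the data; inconclusive = meets just one of the two conditions; inactive = meets neither condition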;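 note: plate controls were neutral control median for no effect and positive control median for full effect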
3T3 cytotox = NIH/3T3 (mouse) viability loss; shares compounds with T cruzi growth-1; NIH/3T3 viability, CellTiter-Glo ATP luminescence, 90 h; cytotoxicity (signal decrease), % at 8.35 µM; hit rate 14% among 5,600;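 active = mean signal decrease across replicates above about 35% based on untreated-well scatter, with enough replicates individually passing, limit read from the data; inconclusive = no rule stated though some were filed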;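 note: 0% = median of neutral control wells and 100% = median of positive control wells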
NIH3T3 tox 2 = NIH/3T3 (mouse) viability loss | shares compounds with T cruzi growth-1 | NIH/3T3 viability, CellTiter-Glo ATP luminescence, 90 h | inhibition, % at 24.9 µM | hit rate 56% among 5,600 | AID 651744;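 active = mean loss of cell viability signal at or above a set limit, and enough replicates individually reaching it; inconclusive = meets only the mean limit or only the replicate share; inactive = meets neither condition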;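 note: 0% = median of neutral control wells and 100% = median of positive control wells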
An asterisk follows results filed as active; ? = inconclusive; / = no result shown. Compounds with a hit are over-represented: about 6.7% of the library has one in this group of screens.

SMILES	Pf Dd2 inh	C diff HTS	T cruzi growth-1	T cruzi growth-2	T cruzi growth-3	3T3 cytotox	NIH3T3 tox 2
C[C@H]1CN([C@@H](C)CO)C(=O)Cc2cc(NC(=O)c3ccncc3)ccc2O[C@H]1CN(C)S(C)(=O)=O	-26	-2	-10	/	/	/	/
CO[C@H]1CN(C)C(=O)c2ccc(NC(=O)Nc3c(C)noc3C)cc2OC[C@H](C)N(C)C[C@H]1C	27	/	6	/	/	/	/
COc1ccc(NC(=O)N(C)C[C@@H]2Oc3ncc(-c4cc5ccccc5o4)cc3C(=O)N([C@H](C)CO)C[C@@H]2C)cc1	-47	1	109*	106*	41	32	34*
O=C(Nc1ccc(F)cc1)Nc1ccc2c(c1)[C@@H]1C[C@@H](CC(=O)N3CCCCC3)O[C@H](CO)[C@@H]1O2	-10	2	73	/	/	/	/
C[C@H](CO)N1C[C@H](C)[C@H](CN(C)C(=O)Nc2ccc(C(F)(F)F)cc2)Oc2cc(-c3ccncc3)ccc2S1(=O)=O	-36	11	74	/	/	/	/
Cc1noc(C)c1S(=O)(=O)N(C)C[C@H]1OCCCC[C@H](C)Oc2ccc(NS(=O)(=O)c3ccccc3)cc2C(=O)N([C@H](C)CO)C[C@H]1C	-61	-13	/	/	/	/	/
COc1ccc2c3c(n(C)c2c1)[C@@H](CO)NCC31CN(Cc2ccc(Cl)cc2)C1	-57	53	/	/	/	/	/
Cc1noc(C)c1NC(=O)Nc1ccc2c(c1)C(=O)N([C@@H](C)CO)C[C@H](C)[C@@H](CN(C)C(=O)Cc1ccccc1)OCCCC[C@@H](C)O2	-42	-1	45	/	/	/	/
C[C@@H]1CCCCO[C@H](CN(C)S(=O)(=O)c2ccc(Cl)cc2)[C@H](C)CN([C@H](C)CO)C(=O)c2cc(NS(=O)(=O)c3ccc(F)cc3)ccc2O1	-80	-3	88	/	/	/	/
CN(C)CC#Cc1ccc([C@@H]2[C@@H](CO)N3CCCCN(C(=O)Nc4cc(F)ccc4F)C[C@@H]23)cc1	-27	12	106*	101*	35	-17	45*
COc1ccc(S(=O)(=O)N2CCC3(CC2)CN(C(=O)c2cccnc2)[C@H](CO)c2c3c3ccc(OC)cc3n2C)cc1	-76	19	/	/	/	/	/
Cc1ccccc1S(=O)(=O)N1CCCCN2[C@@H](CO)[C@@H](c3ccc(-c4ccccc4)cc3)[C@@H]2C1	-75	1	55	/	/	/	/
COC(=O)C[C@@H]1CC[C@H]2[C@@H](COC[C@H](O)CN2S(=O)(=O)c2ccccc2C)O1	6	-10	15	/	/	/	/
C[C@H]1CCCCO[C@H](CN(C)Cc2ccc3c(c2)OCO3)[C@@H](C)CN([C@@H](C)CO)C(=O)c2cc(NS(=O)(=O)c3ccc(Cl)cc3)ccc2O1	-53	/	?	101*	68	12	104*
O=C(Nc1cccc(F)c1)N1CCCCN2[C@H](CO)[C@@H](c3ccc(C#CC4CC4)cc3)[C@@H]2C1	-10	61	110*	106*	104*	23	104*
O=C(C[C@@H]1CC[C@H](NC(=O)Nc2cc(F)ccc2F)[C@H](CO)O1)Nc1ccccc1	/	-4	/	/	/	/	/
C[C@H](CO)N1C[C@H](C)[C@@H](CN(C)Cc2ccncc2)OCCCC[C@H](C)Oc2ccc(NC(=O)Nc3cccc4ccccc34)cc2C1=O	27	-4	43	/	/	/	/
COc1ccc(C#Cc2ccc3c(c2)O[C@@H](CN(C)C)[C@@H](C)CN([C@H](C)CO)S3(=O)=O)cc1	-43	3	41	/	/	/	/
N#C[C@@H]1[C@H](c2ccc(C3=CCCCC3)cc2)[C@H](CO)N1C(=O)Nc1ccccc1F	0	-5	102*	110*	59	-5	15
C[C@@H]1CN([C@@H](C)CO)S(=O)(=O)c2ccc(C#CCN(C)C)cc2O[C@@H]1CN(C)Cc1ccccc1F	-47	-1	84	/	/	/	/
COc1cccc(S(=O)(=O)N(C)C[C@H]2OCc3ccccc3-c3ccccc3C(=O)N([C@H](C)CO)C[C@@H]2C)c1	-32	1	?	82	7	-16	16
C[C@@H]1CN([C@@H](C)CO)C(=O)c2cc(NS(=O)(=O)c3ccc(F)cc3)ccc2O[C@@H](C)CCCCO[C@@H]1CN(C)C(=O)Nc1cccc2ccccc12	-86*	-1	101*	104*	55	21	18
COc1cccc(C#Cc2ccc([C@H]3[C@@H](CO)N4C(=O)CN(S(=O)(=O)c5ccccc5C)C[C@@H]34)cc2)c1	-8	6	/	/	/	/	/
CN1CCN(C(=O)C[C@@H]2C[C@@H]3c4cc(NC(=O)Nc5ccc(C(F)(F)F)cc5)ccc4O[C@@H]3[C@@H](CO)O2)CC1	-41	8	-8	/	/	/	/
C[C@@H]1CN([C@H](C)CO)C(=O)c2cc(NS(=O)(=O)c3ccc(Cl)cc3)ccc2O[C@H]1CN(C)S(C)(=O)=O	10	2	-1	/	/	/	/
SMILES	Pf Dd2 inh	C diff HTS	T cruzi growth-1	T cruzi growth-2	T cruzi growth-3	3T3 cytotox	NIH3T3 tox 2
CC(=O)N1[C@@H](CO)[C@@H](c2ccccc2)[C@@H]1CN(CC1CCC1)C(=O)CN(C)C	-6	5	98*	30	-18	8	22
COCC(=O)N1CC[C@H]2[C@@H]1c1cc(-c3ccccc3)ccc1N(C)[C@H]2CO	22	2	71	/	/	/	/
C[C@@H]1CCCCO[C@H](CN(C)C(=O)Nc2ccc(C(F)(F)F)cc2)[C@H](C)CN([C@@H](C)CO)C(=O)c2cc(NS(=O)(=O)c3cccs3)ccc2O1	?	1	81	/	/	/	/
O=C(Cc1ccccn1)NCC[C@H]1CC[C@@H](NC(=O)CN2CCOCC2)[C@H](CO)O1	2	1	/	/	/	/	/
COc1ccc(S(=O)(=O)N(C)C[C@H]2OCCCC[C@@H](C)Oc3ccc(NC(=O)Nc4ccc(C(F)(F)F)cc4)cc3C(=O)N([C@H](C)CO)C[C@@H]2C)cc1	-79	3	87	/	/	/	/
COc1ccccc1-c1ccc2c(c1)O[C@@H](CN(C)C(=O)c1ccccc1)[C@H](C)CN([C@@H](C)CO)S2(=O)=O	-43	1	17	/	/	/	/
Cc1noc(C)c1NC(=O)N(C)C[C@H]1Oc2c(NS(=O)(=O)c3c(C)noc3C)cccc2C(=O)N([C@H](C)CO)C[C@H]1C	12	5	104*	82	24	1	-2
N#C[C@@H]1[C@H](c2ccc(C#Cc3ccccc3F)cc2)[C@@H](CO)N1C(=O)C1CCC1	-36	-11	?	89	89	11	102*
COCC(=O)N1C[C@@H](C)[C@H](OC)CN(C)C(=O)c2ccc(NC(=O)c3cnccn3)cc2OC[C@@H]1C	10	-9	/	/	/	/	/
C[C@@H]1CN([C@@H](C)CO)C(=O)c2cccc(NS(=O)(=O)c3ccccc3)c2O[C@H]1CN(C)Cc1ccc(C(F)(F)F)cc1	-60	8	29	/	/	/	/
O=S(=O)(c1ccc(F)cc1)N1CCCCN2[C@H](CO)[C@H](c3ccc(C#CC4CC4)cc3)[C@H]2C1	-50	56	101*	104*	83	43*	105*
CCC(=O)N1C[C@H](C)[C@@H](OC)CN(C)C(=O)c2ccc(NC(=O)Nc3ccc(Cl)cc3)cc2OC[C@H]1C	16	/	52	/	/	/	/
C/C=C/c1ccc([C@H]2[C@@H](CO)N(S(C)(=O)=O)[C@H]2CN(CC)C(C)=O)cc1	8	-4	/	/	/	/	/
